Results filed as inconclusive are left out. Activity calls are given as the source filed them. Unless noted, calls come from the whole dose curve; as a rule, active = well fitted curve in the direction sought with a large enough effect in the repeat runs; inconclusive = weak or mixed curves; inactive = no such curve, though single readings can be large; an effect the other way counts as inactive or inconclusive.
Tests used:
[1] = qHTS assay to identify small molecule antagonists of the estrogen related receptor (ERR) signaling pathway from Tox21 library - cell viability counter screen (AID 1224834); note: nearly all actives have a fitted effect of over 30% in size
In short: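 ERR reporter cells were plated 6 h before compound addition, then exposed to test compounds in DMSO for 17.5 h at 37 C. Viability was read as CellTiter-Fluor fluorescence after a 30-minute incubation at 37 C.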

[2] = qHTS assay to identify small molecule agonists of the constitutive androstane receptor (CAR) signaling pathway - cell viability counter screen (AID 1224836); note: nearly all actives have a fitted effect of over 45% in size; note: potency is the fitted concentration of half-maximal effect
In short: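 23 h treatment, 37 C, 5% CO2. Cell line: HepG2 stably expressing hCAR with a CYP2B6-2.2kb construct. Co-treatment: PK11195, 0.75 uM final. Read-out: CellTiter-Fluor fluorescence intensity.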

[3] = qHTS assay to identify small molecule antagonists of the constitutive androstane receptor (CAR) signaling pathway - cell viability counter screen (AID 1224837); note: nearly all actives have a fitted effect of over 45% in size; note: potency is the fitted concentration of half-maximal effect
In short: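 HepG2 cells stably expressing hCAR and a CYP2B6-2.2kb reporter were plated and pre-incubated 4 hr at 37 C/5% CO2, then given compounds at 15 concentrations plus 50 nM CITCO (final). After 23 hr, viability was read by CellTiter-Fluor fluorescence.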

[4] = target: Nuclear receptor subfamily 1 group I member 3 (Homo sapiens) (UniProt Q14994); assay: qHTS assay to identify small molecule antagonists of the constitutive androstane receptor (CAR) signaling pathway (AID 1224838); note: nearly all actives have a fitted effect of over 40% in size; note: potency is the fitted concentration of half-maximal effect
In short: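 HepG2 cells stably co-transfected with hCAR and a CYP2B6-2.2kb luciferase reporter were seeded 4 h before compound addition at 15 concentrations. Cells were stimulated with 50 nM CITCO (final) for 24 h at 37 C; luciferase luminescence was then read.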

[5] = target: Nuclear receptor subfamily 1 group I member 3 (Homo sapiens) (UniProt Q14994); assay: qHTS assay to identify small molecule agonists of the constitutive androstane receptor (CAR) signaling pathway (AID 1224839); note: nearly all actives have a fitted effect of over 15% in size; note: potency is the fitted concentration of half-maximal effect;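 for activation: HepG2 cells stably carrying human CAR and a CYP2B6 luciferase reporter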
In short: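 Compounds tested at 15 concentrations on HepG2 cells stably harbouring hCAR and CYP2B6-2.2kb reporter constructs, co-treated with PK11195 (0.75 uM final), 24 h at 37 C; luminescent reporter signal quantified.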

[6] = qHTS assay to identify small molecule antagonists of the estrogen related receptor signaling pathway with the pleiotropic PPARgamma coactivator (PGC) from Tox21 10K library - cell viability counter screen (AID 1224840; active = well fitted cell-killing curve with a large enough effect in the repeat runs, not every such curve was filed as active; note: nearly all actives have a fitted effect of over 40% in size)
In short: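 PGC/ERR cells were seeded at 2,000 cells/well and left 6 hours at 37 C/5% CO2 before pin-tool addition of compounds in DMSO. After 17.5 hours at 37 C, CellTiter-Fluor was added and fluorescence read 30 minutes later.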

[7] = qHTS assay to identify small molecule antagonists of the estrogen related receptor signaling pathway with the pleiotropic PPARgamma coactivator (PGC) from Tox21 10K library (AID 1224841; call rule not given here; note: actives are mostly falling curves and most rising ones were filed inactive; nearly all actives have a fitted effect of over 50% in size; note: potency is the fitted concentration of half-maximal effect)
In short: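 PGC/ERR reporter cells were seeded at 2,000 cells/well and held 6 hours at 37 C/5% CO2 before pin-tool addition of compounds in DMSO. After 18 hours at 37 C, One-Glo was added and luminescence read after 30 minutes at room temperature.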

[8] = qHTS assay to identify small molecule agonists of the estrogen related receptor signaling pathway with the pleiotropic PPARgamma coactivator (PGC) from Tox21 10K library (AID 1224842); note: nearly all actives have a fitted effect of over 15% in size
In short: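 Luminescence from One-Glo (30 min, room temperature) measured after PGC/ERR cells had 18 h at 37 C with pinned compound (23 nL in DMSO). Cells had been seeded at 2,000 per well and pre-incubated 6 h.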

[9] = qHTS assay to identify small molecule agonists of the hypoxia (HIF-1) signaling pathway - cell viability counter screen (AID 1224844; calls by dose curve; note: nearly all actives have a fitted effect of over 50% in size)
In short: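 HRE-bla ME-180 cells in medium with 0.5% dialyzed FBS were preincubated 5 hrs at 37C, exposed to compounds for 17 hrs, then viability was read as CellTiter-Glo luminescence after 30 min at room temperature, in the reporter wells.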

[10] = qHTS assay to identify small molecule agonists of H2AX (AID 1224845; active = well fitted activation curve with a large enough effect in the signal ratio in the repeat runs, not every such curve was filed as active; the % refers to the signal ratio; note: potency is the fitted concentration of half-maximal effect)
In short: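 Phospho-H2AX Ser139 measured by HTRF (ex 320 nm; em 665 and 620 nm) after 24 hr antibody incubation. Compounds, 15 concentrations, 0.76% DMSO, were applied to CHO-K1 cells for 3hr at 37C before lysis.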

[11] = qHTS assay to identify small molecule agonists of the hypoxia (HIF-1) signaling pathway (AID 1224846; active = well fitted activation curve with a large enough effect in the signal ratio in the repeat runs, not every such curve was filed as active; the % refers to the signal ratio)
In short: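 HRE-bla ME-180 cells (beta-lactamase reporter under hypoxia response element) were plated at 2,000 cells/well in medium with 0.5% dialyzed FBS, rested 5 hrs, then given compounds in DMSO for 17 hrs at 37C, 5% CO2. Reporter induction was read with CCF4-AM FRET substrate.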

[12] = qHTS assay to identify small molecule agonists of H2AX - cell viability counter screen (AID 1224847; calls by dose curve; note: nearly all actives have a fitted effect of over 30% in size; note: potency is the fitted concentration of half-maximal effect)
In short: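 Compounds tested at 15 concentrations were incubated 3 hr at 37C with wild-type CHO-K1 cells; cellular ATP-based luminescence (CellTiter-Glo) indicated viability.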

[13] = qHTS assay to identify small molecule antagonists of the estrogen related receptor (ERR) signaling pathway from Tox21 library (AID 1224848); note: nearly all actives have a fitted effect of over 50% in size; note: potency is the fitted concentration of half-maximal effect
In short: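 Antagonist-mode screen of the Tox21 10K library in an NTP-provided ERR reporter cell line; 18 h compound exposure at 37 C, luminescence measured with ONE-Glo.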

[14] = qHTS assay to identify small molecule agonists of the estrogen related receptor (ERR) signaling pathway from Tox21 library (AID 1224849; calls by dose curve; note: nearly all actives have a fitted effect of over 15% in size); conditions: ERR reporter cell line, ONE-Glo luciferase, 18 h; at 92.4 µM (top of the series) unless noted
In short: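 ERR reporter cell line (NTP) seeded, rested 6 h at 37 C/5% CO2, then pinned with Tox21 compounds in DMSO. After 18 h at 37 C, ONE-Glo luciferase luminescence was read following 30 min at room temperature.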

[15] = qHTS RealTime-Glo MT Cell Viability Assay in HEK293 cells - 32 hour (AID 1224868); note: nearly all actives have a fitted effect of over 50% in size; note: potency is the fitted concentration of half-maximal effect
In short: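 HEK293 cells were seeded at 600 cells/well together with NanoLuc luciferase and cell-permeant prosubstrate, preincubated 5 h at 37 C/5% CO2, then given compound in DMSO by pintool. Luminescence from viable-cell prosubstrate reduction was read repeatedly over 40 h.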

[16] = A CellTox Green Cytotoxicity Assay to monitor cytotoxicity in HEK293 cells - 0 hour (AID 1224869); note: nearly all actives have a fitted effect of over 50% in size
In short: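 HEK293 cells premixed with CellTox Green dye were seeded at 600 cells/well and left 5 h at 37 C/5% CO2 before pin transfer of 23 nL compound in DMSO. Fluorescence from dye bound to dead-cell DNA was read during 40 h treatment.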

[17] = qHTS RealTime-Glo MT Cell Viability Assay in HepG2 cells - 40 hour (AID 1224870); note: nearly all actives have a fitted effect of over 50% in size
In short: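 Real-time viability: cells seeded at 600 per well together with NanoLuc and cell-permeant prosubstrate, compounds added after 5 h incubation. Luminescence tracked at 0, 8, 16, 24, 32 and 40 h of exposure.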

[18] = target: Luciferin 4-monooxygenase (Photinus pyralis) (UniProt P08659); assay: qHTS assay to identify small molecule inhibitors of firefly luciferase (AID 1224835); note: nearly all actives have a fitted effect of over 25% in size
In short: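 Inhibition of purified Photinus luciferase is measured by luminescence. Substrate levels (D-luciferin, ATP) sit at their KM values. Each compound is tested in a concentration series.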

[19] = target: Thyrotropin receptor (Homo sapiens) (UniProt P16473); assay: qHTS assay to identify small molecule agonists of the thyroid stimulating hormone receptor (TSHR) signaling pathway (AID 1224843; calls by dose curve; note: nearly all actives have a fitted effect of over 45% in size)
In short: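 Screening of the Tox21 10K collection used HEK293 cells engineered with TSHR at 800 cells per well. After a 30-min room-temperature compound exposure, HTRF cAMP reagents were added and fluorescence recorded 1 h later.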

[20] = qHTS RealTime-Glo MT Cell Viability Assay in HepG2 cells - 24 hour (AID 1224867); note: nearly all actives have a fitted effect of over 50% in size
In short: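 HepG2 cells were seeded at 600 cells/well together with NanoLuc luciferase and a cell-permeant prosubstrate, preincubated 5 h at 37 C/5% CO2, then pin-dosed with compounds in DMSO. Nonlytic luminescence from viable cells was read at each time point.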
% is set by controls: 0 for no effect and ±100 for the full control effect.

Sequence of Thyrotropin receptor (Homo sapiens) (P16473 whole entry, looked up): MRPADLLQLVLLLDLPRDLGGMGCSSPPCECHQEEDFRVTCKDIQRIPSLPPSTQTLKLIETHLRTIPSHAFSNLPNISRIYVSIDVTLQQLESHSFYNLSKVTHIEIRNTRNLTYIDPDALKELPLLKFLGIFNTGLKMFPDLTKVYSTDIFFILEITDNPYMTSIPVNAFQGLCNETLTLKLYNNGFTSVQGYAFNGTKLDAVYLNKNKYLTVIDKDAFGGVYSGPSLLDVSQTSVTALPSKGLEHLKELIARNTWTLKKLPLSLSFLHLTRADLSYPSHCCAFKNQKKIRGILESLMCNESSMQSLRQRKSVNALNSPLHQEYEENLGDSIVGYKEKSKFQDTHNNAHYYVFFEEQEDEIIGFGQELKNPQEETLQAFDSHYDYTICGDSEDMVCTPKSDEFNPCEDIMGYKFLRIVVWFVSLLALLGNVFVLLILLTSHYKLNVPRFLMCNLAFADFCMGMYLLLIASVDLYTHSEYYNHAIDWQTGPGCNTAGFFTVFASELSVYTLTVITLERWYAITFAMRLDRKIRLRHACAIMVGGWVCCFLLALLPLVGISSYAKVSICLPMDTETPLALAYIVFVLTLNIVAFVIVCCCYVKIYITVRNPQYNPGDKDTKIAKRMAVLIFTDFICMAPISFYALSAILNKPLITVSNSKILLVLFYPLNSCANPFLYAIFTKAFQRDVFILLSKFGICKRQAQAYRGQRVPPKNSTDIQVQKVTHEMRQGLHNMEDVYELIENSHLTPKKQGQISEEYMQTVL
Sequence of Nuclear receptor subfamily 1 group I member 3 (Homo sapiens) (Q14994 whole entry, looked up): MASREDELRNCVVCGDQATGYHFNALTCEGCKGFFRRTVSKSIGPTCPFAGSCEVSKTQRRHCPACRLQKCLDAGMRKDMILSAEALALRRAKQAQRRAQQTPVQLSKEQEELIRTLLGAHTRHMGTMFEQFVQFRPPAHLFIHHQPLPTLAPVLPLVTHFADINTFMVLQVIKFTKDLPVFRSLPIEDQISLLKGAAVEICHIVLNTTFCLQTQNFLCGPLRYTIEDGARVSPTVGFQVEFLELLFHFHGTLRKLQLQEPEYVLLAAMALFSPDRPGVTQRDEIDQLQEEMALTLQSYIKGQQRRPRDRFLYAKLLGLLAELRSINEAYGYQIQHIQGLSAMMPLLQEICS
Sequence of Luciferin 4-monooxygenase (Photinus pyralis) (P08659 whole entry, looked up): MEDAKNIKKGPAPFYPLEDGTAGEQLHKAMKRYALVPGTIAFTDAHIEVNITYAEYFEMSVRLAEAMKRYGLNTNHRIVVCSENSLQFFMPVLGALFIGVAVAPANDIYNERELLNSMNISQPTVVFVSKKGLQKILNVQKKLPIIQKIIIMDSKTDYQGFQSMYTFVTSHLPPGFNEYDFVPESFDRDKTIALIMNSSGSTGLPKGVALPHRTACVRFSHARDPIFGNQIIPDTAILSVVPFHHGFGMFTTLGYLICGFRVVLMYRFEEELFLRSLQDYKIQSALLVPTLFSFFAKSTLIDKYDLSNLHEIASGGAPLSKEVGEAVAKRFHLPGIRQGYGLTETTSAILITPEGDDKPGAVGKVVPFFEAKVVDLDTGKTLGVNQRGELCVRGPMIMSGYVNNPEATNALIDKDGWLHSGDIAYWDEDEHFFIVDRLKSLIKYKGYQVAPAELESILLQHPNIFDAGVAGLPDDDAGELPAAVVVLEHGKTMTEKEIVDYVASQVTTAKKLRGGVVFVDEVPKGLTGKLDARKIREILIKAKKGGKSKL

Cc1ccccc1CCl
inactive: Potency [1] | Potency [2] | Potency [3] | Potency [4] | Potency [5] | Potency [6] | Potency [7] | Potency [8] | Potency [9] | Potency [10] | outcome [11] | Potency [12] | Potency [13] | activity change, positive = activation [14] 7.48% | Potency [15] | Potency [16] | Potency [17]

Cl/C=C\Cl
inactive: Potency [1] | Potency [18] | Potency [3] | Potency [6] | Potency [19] | Potency [9] | Potency [10] | outcome [11] | Potency [12] | Potency [20] | Potency [16] | Potency [17]

CC(=O)NC1CCSC1=O (stereo not given)
inactive: Potency [1] | Potency [18] | Potency [3] | Potency [6] | Potency [7] | Potency [8] | Potency [19] | Potency [9] | Potency [10] | outcome [11] | Potency [12] | Potency [13] | activity change, positive = activation [14] 1.16% [at 42.5 µM] | Potency [20] | Potency [15] | Potency [16] | Potency [17]

O=C(NC(=O)c1c(F)cccc1F)Nc1cc(Cl)c(Oc2ncc(C(F)(F)F)cc2Cl)c(Cl)c1
inactive: Potency [1] | Potency [18] | Potency [3] | Potency [4] | Potency [5] | Potency [9] | Potency [10] | outcome [11] | Potency [12] | Potency [16] | Potency [17]

CCC(Cl)CCl (stereo not given)
inactive: Potency [1] | Potency [18] | Potency [3] | Potency [4] | Potency [6] | Potency [7] | Potency [19] | Potency [9] | Potency [10] | outcome [11] | Potency [12] | Potency [13] | activity change, positive = activation [14] -1.76% | Potency [20] | Potency [15] | Potency [16] | Potency [17]

CO/N=C(/C(=O)OC)c1ccccc1COc1ccccc1C
active: Potency [5] 7.7 µM | Potency [12] 2.84 µM
inactive: Potency [1] | Potency [18] | Potency [3] | Potency [8] | Potency [19] | Potency [9] | Potency [10] | outcome [11] | activity change, positive = activation [14] -47.7% | Potency [20] | Potency [15] | Potency [16] | Potency [17]

O=C(O)c1ccccc1C(=O)Nc1cccc2ccccc12
inactive: Potency [1] | Potency [2] | Potency [3] | Potency [4] | Potency [6] | Potency [19] | Potency [9] | Potency [10] | outcome [11] | Potency [12] | Potency [15] | Potency [16] | Potency [17]
active: Potency [5] 30.6 µM

CCCCN(N=O)C(=N)N[N+](=O)[O-]
active: Potency [4] 31.3 µM | Potency [10] 103 µM
inactive: Potency [1] | Potency [18] | Potency [3] | Potency [6] | Potency [19] | outcome [11] | Potency [12] | Potency [16] | Potency [17]

CCO[C@H]1O[C@@H]2OC3(C)CC[C@H]4[C@H](C)CC[C@@H]([C@H]1C)[C@@]24OO3
inactive: Potency [18]

c1cc2ccc3cccc4ccc(c1)c2c34
inactive: Potency [18]

Clc1ccc(C2(Cn3cncn3)CC(Br)CO2)c(Cl)c1 (stereo not given)
inactive: Potency [4] | Potency [19] | Potency [9] | Potency [10] | outcome [11] | activity change, positive = activation [14] -55.5% | Potency [20] | Potency [16] | Potency [17]
active: Potency [7] 24.2 µM | Potency [12] 112 µM | Potency [13] 15.3 µM | Potency [15] 27.4 µM

N#CCC#N
inactive: Potency [18] | Potency [5] | Potency [19] | Potency [9] | outcome [11] | Potency [12] | Potency [20] | Potency [15] | Potency [16] | Potency [17]
active: Potency [2] 48.6 µM | Potency [4] 61.1 µM | Potency [10] 89.8 µM

CC(C)(C)C(O)C(Oc1ccc(Cl)cc1)n1cncn1 (stereo not given)
inactive: Potency [18] | Potency [3] | Potency [4] | Potency [6] | Potency [10] | outcome [11] | Potency [12] | Potency [20] | Potency [16]

NS(=O)(=O)C(F)(F)C(F)(F)C(F)(F)C(F)(F)C(F)(F)C(F)(F)C(F)(F)C(F)(F)F
inactive: Potency [18] | Potency [2] | Potency [3] | Potency [5] | Potency [7] | Potency [19] | Potency [10] | outcome [11] | Potency [12] | Potency [13] | activity change, positive = activation [14] -39.9% | Potency [20] | Potency [15] | Potency [16] | Potency [17]

O=C1NCN(c2ccccc2)C12CCN(CCCOc1ccc(F)cc1)CC2
inactive: Potency [5] | Potency [6] | Potency [7] | Potency [8] | Potency [9] | Potency [10] | outcome [11] | Potency [12] | Potency [13] | activity change, positive = activation [14] -8.92% [at 42.5 µM] | Potency [16] | Potency [17]
active: Potency [3] 3.35 µM | Potency [4] 9.44 µM
